This is part of a sample that, as a whole, favours compounds with a hit. Of some 83,000 tested, about 20% had one in any assay.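 Compound tested at a single concentration for 48 hours in 96-well plates; a percent growth value below 10 was scored as active.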 Unmarked numbers belong to inactive results. Activity calls are given as the source filed them.
What follows are compounds tested on OVCAR-3 ovarian (assay: NCI-60 one-dose screen, 48 h (100 = growth as untreated, 0 = no growth, -100 = all killed)). Settings: 10 µM unless noted.
With `CCC(=O)Nc1nnc(Cc2ccc(OC)c(OC)c2)s1` the growth was -45.3% (active). Work on `NC(=O)c1cc(Cl)ccc1NC(=O)COc1ccccc1` yielded a growth of 27.2%. In the case of `CCC12CCC3c4ccc(O)cc4CCC3C1CC(O)C2O` (stereo not given), the growth is reported as 95.4%. For `O=C1NC(=S)S/C1=C\c1cccc([N+](=O)[O-])c1`, the growth was 100%. `CCCCCn1c(=N)n(CC(O)COc2cccc(C)c2)c2ccccc21` (stereo not given) was tested, and the growth was 7.4% (active). `Cn1c2ccccc2c2nn(C(=O)c3ccccc3)c(=O)nc21` was tested, and the growth was 122%. With `N#CC1=C(N)Oc2cc(N)ccc2C1c1ccc(F)cc1` (stereo not given) the growth was 96.8%. Compound `COc1ccc(-c2c3c(N)c4c(nc3nc3c2c(C)nn3-c2ccccc2)CCCCC4)cc1` has a growth of 72.6%. With `CC(C)OC1=C(Cl)C(=O)c2ccccc2C1=O` the growth was 78%. Compound `O=c1[nH]c(-c2ccccn2)nc2sc3c(c12)CCCCCC3` has a growth of 54.7%. For `COc1c(O)c2c3c(c1OC)-c1ccccc1CC3N(S(=O)(=O)c1ccc(C)cc1)CC2` (stereo not given), the growth was -10.4% (active). For `COc1cc(-c2nc3ccccc3o2)cc(CN2CCN(c3ccccc3)CC2)c1O`, the growth was 63.7%. In the case of `O=C1/C(=C/c2ccccc2F)CNC/C1=C\c1ccccc1F`, the growth is reported as -68.6% (active). For `CN([N-]C(=O)CC(=O)[N-]N(C)C(=S)c1ccccc1)C(=S)c1ccccc1.[Cu+2]`, the growth was -85.7% (active). `COC(=O)c1ccc(C(=O)Nc2ccccc2N)cc1` showed a growth of 87.5%. Work on `FC(F)(F)c1cc(CNc2ncc(Br)c(Cl)n2)cc(C(F)(F)F)c1` yielded a growth of 120%. For `COc1ccc(NC(=O)COc2ccccc2)c(C(N)=O)c1`, the growth was 0.699% (active). With `Cn1c2ccccc2c2nn(Cc3ccccc3)c(=O)nc21` the growth was 107%. For `CCCCNNC(=O)c1ccc(Br)cc1`, the growth was 68.8%. `Cc1nc2cc(Nc3nc(Nc4ccc(F)cc4)nc(-c4cccs4)n3)ccc2n1Cc1ccccc1` gave a growth of 66.7%. `Cc1ccc(C2SCC(=O)N2NC(=O)c2[nH]c3ccc(F)cc3c2-c2ccccc2)cc1` (stereo not given) gave a growth of 92%. For `O=S(=O)(OCCO)c1ccccc1`, the growth was 112%. With `Cc1ccc(S(=O)(=O)N2CCc3ccc(O)c4c3C2CCc2ccccc2-4)cc1` (stereo not given) the growth was 99.1%. `Cc1nc2cc(Nc3nc(N4CCOCC4)nc(N4CCN(C)CC4)n3)ccc2n1Cc1ccccc1` showed a growth of 115%. In the case of `Clc1ccc(C2=NN(c3ccccc3)[C@H](c3cn(-c4ccccc4)nc3-c3ccccc3)C2)cc1`, the growth is reported as 113%. In the case of `COc1cccc(OC)c1OC(=O)c1ccccc1`, the growth is reported as 123%. Compound `CCSc1nnc2c3cc(Br)ccc3n(C)c2n1` has a growth of 109%. For `Cc1nn(-c2ccccc2)c2nc3nc4c(c(N)c3c(-c3ccc(Cl)cc3)c12)CCCC4`, the growth was 114%. In the case of `Cc1ccc(S(=O)(=O)N(c2ccc(Cl)cc2)c2ccc(Br)cc2C(=O)O)cc1`, the growth is reported as 120%. For `Cc1ccc2c(c1)c(Sc1ccc(C(=O)NO)cc1)c1n2CN(C)CC1`, the growth was -7.94% (active). In the case of `COc1cc(CNCCCN2C(=O)c3ccc4c5c(ccc(c35)C2=O)C(=O)N(CCCNCc2cc(OC)c(OC)c(OC)c2)C4=O)cc(OC)c1OC`, the growth is reported as -27.7% (active). `CCCCCCCCCCCC(=O)[O][Sn]([CH2]CCC)([CH2]CCC)[CH2]CCC` was tested, and the growth was -97.5% (active). With `COc1cc(NC(=O)COc2ccccc2)c(C(N)=O)cc1OC` the growth was 6.16% (active). `C=CC(=O)N1CC2(CCC(n3nc(-c4ccc(Oc5ccccc5)cc4)c4c(N)ncnc43)CC2)C1` was tested, and the growth was -36.6% (active). In the case of `CC(=O)OC[C@H](O)[C@@]1(O)CC[C@H]2[C@@H]3CCC4=CC(=O)CC[C@]4(C)[C@H]3[C@@H](O)C[C@@]21C`, the growth is reported as 108%. In the case of `Cc1ccc(S(=O)(=O)N2CCc3ccc(O)c4c3C2Cc2cc(Cl)ccc2-4)cc1` (stereo not given), the growth is reported as -3.87% (active). In the case of `COc1cc(/C=C/C(=O)C(=Cc2ccc(F)c(F)c2)C(=O)/C=C/c2ccc(O)c(OC)c2)ccc1O`, the growth is reported as -11.9% (active). `CCOC(=O)c1cc2c(n(C)c1=O)-c1cnn(-c3ccc(OC)cc3)c1CC2` was tested, and the growth was 107%. In the case of `Cc1ccc(S(=O)(=O)N2CCc3ccc(O)c4c3C2Cc2ccc3c(c2-4)OCO3)cc1` (stereo not given), the growth is reported as -47.7% (active). For `O=C(Nc1nc2ccccc2[nH]1)C(=O)Nc1nc2ccccc2[nH]1`, the growth was 101%.

Each compound was assayed on HS 578T breast in the same assay as above. Settings: 10 µM unless noted.
`CCC(=O)Nc1nnc(Cc2ccc(OC)c(OC)c2)s1` was tested, and the growth was -13% (active). `NC(=O)c1cc(Cl)ccc1NC(=O)COc1ccccc1` gave a growth of 54.7%. For `CCC12CCC3c4ccc(O)cc4CCC3C1CC(O)C2O` (stereo not given), the growth was 76.8%. Compound `O=C1NC(=S)S/C1=C\c1cccc([N+](=O)[O-])c1` has a growth of 118%. For `CCCCCn1c(=N)n(CC(O)COc2cccc(C)c2)c2ccccc21` (stereo not given), the growth was -0.161% (active). In the case of `Cn1c2ccccc2c2nn(C(=O)c3ccccc3)c(=O)nc21`, the growth is reported as 105%. With `N#CC1=C(N)Oc2cc(N)ccc2C1c1ccc(F)cc1` (stereo not given) the growth was 81.4%. Work on `COc1ccc(-c2c3c(N)c4c(nc3nc3c2c(C)nn3-c2ccccc2)CCCCC4)cc1` yielded a growth of 101%. `CC(C)OC1=C(Cl)C(=O)c2ccccc2C1=O` was tested, and the growth was 81.5%. For `O=c1[nH]c(-c2ccccn2)nc2sc3c(c12)CCCCCC3`, the growth was 69.9%. In the case of `COc1c(O)c2c3c(c1OC)-c1ccccc1CC3N(S(=O)(=O)c1ccc(C)cc1)CC2` (stereo not given), the growth is reported as 63%. With `COc1cc(-c2nc3ccccc3o2)cc(CN2CCN(c3ccccc3)CC2)c1O` the growth was 110%. `O=C1/C(=C/c2ccccc2F)CNC/C1=C\c1ccccc1F` was tested, and the growth was 24.5%. `CN([N-]C(=O)CC(=O)[N-]N(C)C(=S)c1ccccc1)C(=S)c1ccccc1.[Cu+2]` was tested, and the growth was -12.3% (active). `COC(=O)c1ccc(C(=O)Nc2ccccc2N)cc1` showed a growth of 75%. In the case of `FC(F)(F)c1cc(CNc2ncc(Br)c(Cl)n2)cc(C(F)(F)F)c1`, the growth is reported as 99.4%. In the case of `COc1ccc(NC(=O)COc2ccccc2)c(C(N)=O)c1`, the growth is reported as 27.9%. `Cn1c2ccccc2c2nn(Cc3ccccc3)c(=O)nc21` was tested, and the growth was 106%. `CCCCNNC(=O)c1ccc(Br)cc1` showed a growth of 56.8%. In the case of `Cc1nc2cc(Nc3nc(Nc4ccc(F)cc4)nc(-c4cccs4)n3)ccc2n1Cc1ccccc1`, the growth is reported as 50.3%. In the case of `Cc1ccc(C2SCC(=O)N2NC(=O)c2[nH]c3ccc(F)cc3c2-c2ccccc2)cc1` (stereo not given), the growth is reported as 95.3%. `O=S(=O)(OCCO)c1ccccc1` showed a growth of 108%. Work on `Cc1ccc(S(=O)(=O)N2CCc3ccc(O)c4c3C2CCc2ccccc2-4)cc1` (stereo not given) yielded a growth of 106%. Compound `Cc1nc2cc(Nc3nc(N4CCOCC4)nc(N4CCN(C)CC4)n3)ccc2n1Cc1ccccc1` has a growth of 108%. With `Clc1ccc(C2=NN(c3ccccc3)[C@H](c3cn(-c4ccccc4)nc3-c3ccccc3)C2)cc1` the growth was 131%. `COc1cccc(OC)c1OC(=O)c1ccccc1` gave a growth of 96.6%. With `CCSc1nnc2c3cc(Br)ccc3n(C)c2n1` the growth was 111%. `Cc1nn(-c2ccccc2)c2nc3nc4c(c(N)c3c(-c3ccc(Cl)cc3)c12)CCCC4` showed a growth of 105%. `Cc1ccc(S(=O)(=O)N(c2ccc(Cl)cc2)c2ccc(Br)cc2C(=O)O)cc1` gave a growth of 102%. Work on `Cc1ccc2c(c1)c(Sc1ccc(C(=O)NO)cc1)c1n2CN(C)CC1` yielded a growth of 33.5%. In the case of `COc1cc(CNCCCN2C(=O)c3ccc4c5c(ccc(c35)C2=O)C(=O)N(CCCNCc2cc(OC)c(OC)c(OC)c2)C4=O)cc(OC)c1OC`, the growth is reported as -34.1% (active). In the case of `CCCCCCCCCCCC(=O)[O][Sn]([CH2]CCC)([CH2]CCC)[CH2]CCC`, the growth is reported as -20.2% (active). `COc1cc(NC(=O)COc2ccccc2)c(C(N)=O)cc1OC` was tested, and the growth was 29.6%. With `C=CC(=O)N1CC2(CCC(n3nc(-c4ccc(Oc5ccccc5)cc4)c4c(N)ncnc43)CC2)C1` the growth was -35.5% (active). `CC(=O)OC[C@H](O)[C@@]1(O)CC[C@H]2[C@@H]3CCC4=CC(=O)CC[C@]4(C)[C@H]3[C@@H](O)C[C@@]21C` showed a growth of 114%. In the case of `Cc1ccc(S(=O)(=O)N2CCc3ccc(O)c4c3C2Cc2cc(Cl)ccc2-4)cc1` (stereo not given), the growth is reported as 62.8%. Compound `COc1cc(/C=C/C(=O)C(=Cc2ccc(F)c(F)c2)C(=O)/C=C/c2ccc(O)c(OC)c2)ccc1O` has a growth of 38.4%. `CCOC(=O)c1cc2c(n(C)c1=O)-c1cnn(-c3ccc(OC)cc3)c1CC2` gave a growth of 119%. `Cc1ccc(S(=O)(=O)N2CCc3ccc(O)c4c3C2Cc2ccc3c(c2-4)OCO3)cc1` (stereo not given) was tested, and the growth was 47.5%. `O=C(Nc1nc2ccccc2[nH]1)C(=O)Nc1nc2ccccc2[nH]1` gave a growth of 105%.

Reference: PubChem BioAssay (NCI)
